Values joined by “and” are separate entries in the source; they are usually repeats but may differ in a detail not shown here. Equal values may be shown once. Inconclusive results are not listed. Some compounds were tested as several samples or in several runs, with calls that do not always agree. Active and inactive are the calls of the source. The calls were made as follows: active = hit-call score of the fitted dose curve at least 0.9, where 1 is the maximum; inconclusive = response in the unintended direction; inactive = score below 0.9.
Key:
[1] = target: Cellular tumor antigen p53 (Homo sapiens) (UniProt P04637); assay: TOX21_p53_BLA_p2_ratio: Tox21 HCT-116 p53 Agonism Beta-lactamase Assay, Ratio, Phase 2 (AID 2283592)
Procedure, shortened: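 Ratio endpoint: beta-lactamase cleavage of CCF4-AM, blue (460 nm) over green (530 nm). HCT116 reporter line; 16 h treatment, 37C; substrate 2 h RT.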

[2] = TOX21_p53_BLA_p3_viability: Viability Assessment in the Tox21 HCT-116 p53 Agonism Beta-lactamase Assay, Phase 3 (AID 2283593);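 also: cells exposed to compound for 16 h before reading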
Procedure, shortened: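 Cellular ATP was quantified by CellTiter-Glo luminescence, read after 30 min at room temperature. Beforehand, HCT116 cells (4000/well) received compound 5 h post-seeding, 217-fold diluted from DMSO, then incubated 16 h at 37C.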

[3] = target: Cellular tumor antigen p53 (Homo sapiens) (UniProt P04637); assay: TOX21_p53_BLA_p3_ratio: Tox21 HCT-116 p53 Agonism Beta-lactamase Assay, Ratio, Phase 3 (AID 2283596)
Procedure, shortened: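 Cells were seeded at 4000/well, rested 5 h at 37C, then dosed with DMSO compound solutions (217-fold dilution) for 16 h. CCF4-AM substrate was loaded for 2 h at room temperature, and the 460/530 nm emission ratio was fitted for gain of signal versus DMSO.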

[4] = target: Cellular tumor antigen p53 (Homo sapiens) (UniProt P04637); assay: TOX21_p53_BLA_p5_ratio: Tox21 HCT-116 p53 Agonism Beta-lactamase Assay, Ratio, Phase 5 (AID 2283599)
Procedure, shortened: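 Beta-lactamase reporter ratio (blue 460 nm over green 530 nm, 405 nm excitation) after 2 h CCF4-AM loading, in HCT-116 cells exposed 16 h at 37 C to compounds pinned at 217-fold dilution. Increases relative to DMSO baseline scored.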

[5] = TOX21_p53_BLA_p5_viability: Viability Assessment in the Tox21 HCT-116 p53 Agonism Beta-lactamase Assay, Phase 5 (AID 2283600)
Procedure, shortened: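 Luciferase-coupled ATP quantitation of cells treated for 16 h (37C, 5% CO2) with test chemicals delivered in DMSO via a 217-fold dilution; 4000 cells/well; reagent incubated 30 min at room temperature before luminescence reading.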

[6] = target: Cellular tumor antigen p53 (Homo sapiens) (UniProt P04637); assay: TOX21_p53_BLA_p4_ratio: Tox21 HCT-116 p53 Agonism Beta-lactamase Assay, Ratio, Phase 4 (AID 2283601)
Procedure, shortened: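 Signal is the blue/green (460nm/530nm) ratio of cleaved versus uncleaved CCF4-AM substrate, read after 2 h substrate loading. Cells were HCT116 carrying the p53-responsive beta-lactamase reporter, dosed 16 h at 37C, 5% CO2; CellTiter-Glo measured in parallel.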

[7] = Tanguay_ZF_120hpf_MORT_legacy: (Legacy) Oregon State University Tanguay Lab 120 Hour Post-fertilization zebrafish Assay for Mortality (AID 2283633);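 as to AC50: fitted as increase in binary mortality versus DMSO negative control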
Procedure, shortened: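 Dechorionated Tropical 5D wild-type zebrafish embryos, one per well from 6 hpf, were statically exposed at 28C in the dark until 120 hpf (0.64% DMSO final). Mortality was scored as present/absent by brightfield microscopy, fitted positively versus DMSO.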

[8] = Tanguay_ZF_120hpf_YSE_legacy: (Legacy) Oregon State University Tanguay Lab 120 Hour Post-fertilization zebrafish Assay for Yolk Sac Edema (AID 2283634)
Procedure, shortened: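 Tropical 5D wild-type embryos, dechorionated with pronase at 4 hpf, were exposed singly from 6 hpf to 120 hpf under static, sealed, dark conditions at 28C with 0.64% DMSO final. Yolk sac edema was scored present/absent by brightfield microscopy.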

[9] = Tanguay_ZF_120hpf_AXIS_legacy: (Legacy) Oregon State University Tanguay Lab 120 Hour Post-fertilization zebrafish Assay for Body Axis Malformation (AID 2283635)
Procedure, shortened: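 Tropical 5D wild-type zebrafish embryos, dechorionated with pronase at 4 hpf, were placed singly in wells at 6 hpf and exposed statically to test chemical (0.64% DMSO final) at 28C until 120 hpf, then scored by brightfield for body axis defects.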

[10] = Tanguay_ZF_120hpf_EYE_legacy: (Legacy) Oregon State University Tanguay Lab 120 Hour Post-fertilization zebrafish Assay for Eye Malformation (AID 2283636);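 also: binary presence or absence of eye malformation scored by brightfield in 120 hpf larvae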
Procedure, shortened: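 Binary brightfield scoring of eye defects at 120 hpf after static exposure from 6 hpf of single pronase-dechorionated wild-type embryos (28C, 0.64% DMSO). Non-mortality endpoints omitted where embryos died; fit vs DMSO.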

[11] = Tanguay_ZF_120hpf_SNOU_legacy: (Legacy) Oregon State University Tanguay Lab 120 Hour Post-fertilization zebrafish Assay for Snout Malformation (AID 2283637)
Procedure, shortened: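 Binary snout-malformation call at 120 hpf in wild-type 5D embryos, chorion removed by pronase, under static exposure from 6 hpf at 28C (0.64% DMSO). Embryos dying by 24 or 120 hpf excluded.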

[12] = Tanguay_ZF_120hpf_JAW_legacy: (Legacy) Oregon State University Tanguay Lab 120 Hour Post-fertilization zebrafish Assay for Jaw Malformation (AID 2283638)
Procedure, shortened: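 Tropical 5D wild-type embryos, dechorionated with pronase at 4 hpf, were placed singly per well at 6 hpf and statically exposed at 28C until 120 hpf (0.64% DMSO final). Jaw malformation scored as present/absent by brightfield microscopy at 120 hpf, analyzed relative to DMSO.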

[13] = Tanguay_ZF_120hpf_PE_legacy: (Legacy) Oregon State University Tanguay Lab 120 Hour Post-fertilization zebrafish Assay for Pericardial Edema (AID 2283640)
Procedure, shortened: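 Tropical 5D wild-type zebrafish embryos were exposed statically to 120 hpf at 28C, sealed and foil-covered, in 0.64% DMSO final. Pericardial edema was scored present/absent by brightfield microscopy; dead embryos were not scored.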

[14] = Tanguay_ZF_120hpf_BRAI_legacy: (Legacy) Oregon State University Tanguay Lab 120 Hour Post-fertilization zebrafish Assay for Brain Malformation (AID 2283641)
Procedure, shortened: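 Tropical 5D wild-type zebrafish embryos were exposed statically in sealed, foil-covered plates at 28C until 120 hpf, with 0.64% (vol/vol) final DMSO. Brain malformation was scored present/absent by brightfield microscopy, relative to DMSO baseline.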

[15] = Tanguay_ZF_120hpf_SOMI_legacy: (Legacy) Oregon State University Tanguay Lab 120 Hour Post-fertilization zebrafish Assay for Somite Malformation (AID 2283647)
Procedure, shortened: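 Tropical 5D wild-type zebrafish embryos, dechorionated with pronase at 4 hpf, were placed singly at 6 hpf and statically exposed until 120 hpf at 28C in 0.64% DMSO. Somite malformation was scored present/absent by brightfield microscopy versus DMSO.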

[16] = Tanguay_ZF_120hpf_PFIN_legacy: (Legacy) Oregon State University Tanguay Lab 120 Hour Post-fertilization zebrafish Assay for Pectoral Fin Malformation (AID 2283648);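 also: each larva judged yes or no for fin defect by brightfield with dead larvae skipped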
Procedure, shortened: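 Pectoral fin malformation was recorded as a binary endpoint at 120 hpf in wild-type Tropical 5D larvae, which had been dechorionated and exposed statically from 6 hpf at 28C in 0.64% DMSO. Dead embryos were excluded.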

[17] = Tanguay_ZF_120hpf_OTIC_legacy: (Legacy) Oregon State University Tanguay Lab 120 Hour Post-fertilization zebrafish Assay for Otic Vesicle Malformation (AID 2283639)
Procedure, shortened: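 Statically exposed wild-type 5D zebrafish embryos, kept sealed and dark at 28C through 120 hours post fertilization, were examined by brightfield microscopy for otic vesicle defects. Responses were recorded as present or absent and analysed relative to DMSO.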

[18] = Tanguay_ZF_120hpf_PIG_legacy: (Legacy) Oregon State University Tanguay Lab 120 Hour Post-fertilization zebrafish Assay for Pigmentation Malformation (AID 2283650)
Procedure, shortened: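 Pigment malformation recorded as a binary call at 120 hpf in zebrafish (Tropical 5D) exposed singly from 6 hpf after pronase dechorionation. Static, sealed, 28C exposure, 0.64% DMSO; mortality excludes scoring; positive-direction fit against DMSO.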

[19] = TOX21_p53_BLA_p4_viability: Viability Assessment in the Tox21 HCT-116 p53 Agonism Beta-lactamase Assay, Phase 4 (AID 2283597);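 also: hits lower the luminescence signal meaning cytotoxicity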
Procedure, shortened: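 Cytotoxicity was inferred from loss of CellTiter-Glo luminescence. HCT116 cells had been dosed with compounds after 5 h plating, incubated 16 h at 37C and 5% CO2, and exposed to the CCF4-AM substrate for 2 h.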

[20] = Tanguay_ZF_120hpf_CFIN_legacy: (Legacy) Oregon State University Tanguay Lab 120 Hour Post-fertilization zebrafish Assay for Caudal Fin Malformation (AID 2283649)
Procedure, shortened: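 Tropical 5D wild-type embryos, dechorionated with pronase at 4 hpf, were placed singly in wells at 6 hpf and statically exposed to compound at 28C until 120 hpf (0.64% DMSO). Caudal fin malformation was scored present/absent by brightfield microscopy.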

Measured: AC50

Sequence of Cellular tumor antigen p53 (Homo sapiens) (P04637 whole entry, looked up): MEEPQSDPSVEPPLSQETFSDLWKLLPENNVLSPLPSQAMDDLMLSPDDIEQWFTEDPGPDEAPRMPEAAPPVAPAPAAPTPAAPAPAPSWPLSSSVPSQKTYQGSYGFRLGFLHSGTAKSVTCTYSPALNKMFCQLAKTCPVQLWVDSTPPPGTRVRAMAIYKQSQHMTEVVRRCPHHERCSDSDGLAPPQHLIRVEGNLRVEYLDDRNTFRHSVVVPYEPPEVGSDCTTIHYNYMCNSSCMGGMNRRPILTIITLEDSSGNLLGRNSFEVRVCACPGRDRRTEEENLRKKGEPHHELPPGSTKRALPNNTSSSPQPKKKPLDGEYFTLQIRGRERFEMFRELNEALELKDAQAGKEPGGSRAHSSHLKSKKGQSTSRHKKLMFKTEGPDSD

O=C(O)CN(CC(=O)O)CC(=O)O
inactive: [1] | [2] | [3] | [4] | [5] | [6] | [7] | [8] | [9] | [10] | [11] | [12] | [13] | [14] | [15] | [16]

C=CCc1ccc(OC)c(OC)c1
inactive: [1] | [2] | [3] | [4] | [5] | [6] | [8] | [9] | [10] | [11] | [12] | [17] | [13] | [14] | [16] | [18]

O=C(O)c1[nH]n(-c2ccc(S(=O)(=O)O)cc2)c(=O)c1N=Nc1ccc(S(=O)(=O)O)cc1
active: [1] 0.189 nM | [3] 0.0528 nM | [4] 0.0652 nM | [6] 0.0618 nM
inactive: [1] | [2] | [3] | [19] | [4] | [5] | [7] | [8] | [9] | [10] | [11] | [12] | [17] | [13] | [14] | [15] | [16] | [20] | [18]

CN(C)CCCN1c2ccccc2Sc2ccc(Cl)cc21
inactive: [1] | [2] | [3] | [4] | [6] | [8] | [9] | [10] | [11] | [12] | [17] | [13] | [14] | [15] | [16] | [20] | [18]
active: [1] 6660 nM | [19] 36.8 µM and 73.4 µM | [5] 77.8 µM | [6] 20600 nM | [7] 16.3 µM

Nc1nc(Cl)nc2c1ncn2[C@H]1C[C@H](O)[C@@H](CO)O1
inactive: [2] | [19] | [5] | [7] | [8] | [9] | [10] | [11] | [12] | [17] | [13] | [14] | [16] | [20]
active: [1] 271 nM and 790 nM | [3] 468 nM and 960 nM | [4] 455 nM and 793 nM | [6] 244 nM and 886 nM

Source: PubChem BioAssay (EPA / NIEHS)
